Tau fluor cs: counter-screen for tau fibril formation inhibitors. tau K18 P301L Alexa594 fluorescence, heparin fibrillization. Potency, µM (top dose mostly 57.7 µM), inactives show top-dose activity change, negative = decrease. actives 0.93% (n = 280,000); further: potency means the concentration at half of the fitted maximal effect; nearly all actives have a fitted effect of over 55% in size
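Human tau K18 P301L (15 uM unlabeled, 0.24 uM Alexa 594-labeled) in 100 mM sodium acetate pH 7 with 20 uM heparin, 6 hr at 37 C. ThT 30 uM added, 1 hr ambient; Alexa 594 FP and total fluorescence read at 555/632 nm.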
Tau fibril ThT: tau fibrillization inhibition (ThT binding). P10636. recombinant tau K18 P301L (four-repeat tau fragment), heparin-induced fibrillization, ThT fluorescence. Potency, µM (doses to about 57.4 µM), without a hit: at the highest dose activity, negative = inhibition, usual class: inhibitors. actives 2.1% (n = 270,000). AID 1460; further: potency means the concentration at half of the fitted maximal effect; nearly all actives have a fitted effect of over 55% in size
Target sequence (P10636 561-689 P618L limits assumed): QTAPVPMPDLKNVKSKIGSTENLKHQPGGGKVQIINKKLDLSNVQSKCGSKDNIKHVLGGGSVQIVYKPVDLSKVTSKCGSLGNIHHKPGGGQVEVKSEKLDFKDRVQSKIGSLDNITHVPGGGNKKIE
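Recombinant human tau K18 fragment […] carrying P301L, 15 uM unlabeled plus 0.24 uM Alexa 594-labeled, was fibrillized with 20 uM heparin in 100 mM sodium acetate pH 7 for 6 hr at 37 C; 30 uM ThT fluorescence read after 1 hr.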
Tau fibril FP: blocks human tau fibril formation measured by polarization; P10636; actives 0.39% (n = 280,000); Potency, µM (titrated, usually from 57.7 µM), without a hit: at the top dose activity, negative = inhibition, usual class: inhibitors; AID 1468; K18 P301L tau heparin fibrillization, Alexa594 FP, 6 h; further: potency means the concentration at half of the fitted maximal effect; nearly all actives have a fitted effect of over 55% in size
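Steps: dispense K18 P301L tau (15 uM plus 0.24 uM Alexa 594 tracer, final) in pH 7 sodium acetate; add compound; add heparin (20 uM final); incubate 6 hr, 37 C; add ThT (30 uM final); after 1 hr ambient, read FP.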
TRb-SRC2 inh: disrupts binding of human TR beta to SRC2; P10828; TRbeta-SRC2 peptide binding, fluorescence polarization; receptor liganded with 1 µM T3; Potency, µM (titrated, usually from 106 µM), without a hit: at the top dose activity change, negative = inhibition, usual class: inhibitors; actives 0.065% (n = 280,000); AID 1469;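 further: potency means the concentration at half of the fitted maximal effect; plate controls were bound peptide for no effect and peptide without receptor for full effect; nearly all actives have a fitted effect of over 50% in size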
Target sequence (P10828 whole entry, looked up): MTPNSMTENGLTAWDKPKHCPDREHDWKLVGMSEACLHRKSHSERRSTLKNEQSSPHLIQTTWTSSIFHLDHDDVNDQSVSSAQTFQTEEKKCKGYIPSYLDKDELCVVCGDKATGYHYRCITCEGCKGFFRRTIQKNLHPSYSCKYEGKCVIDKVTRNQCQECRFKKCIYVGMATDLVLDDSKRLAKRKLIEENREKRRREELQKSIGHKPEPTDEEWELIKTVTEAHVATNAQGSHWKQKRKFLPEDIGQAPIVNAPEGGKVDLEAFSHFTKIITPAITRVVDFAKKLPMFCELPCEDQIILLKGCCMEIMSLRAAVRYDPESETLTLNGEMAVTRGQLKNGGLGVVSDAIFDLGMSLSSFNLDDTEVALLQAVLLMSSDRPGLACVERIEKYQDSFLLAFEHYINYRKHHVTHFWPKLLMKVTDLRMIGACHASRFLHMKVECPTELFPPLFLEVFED
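TRb LBD 0.6 uM + Texas Red SRC2 peptide 20 nM, 1 uM T3, Tris buffer w/ 5% DMSO; compound pinned, 5 h RT; FP read ex 555/em 632; normalized to unbound and bound controls.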
TR SRC2 fluor cs: counter-screen for TRb-SRC2 inhibitors: fluorescence interference; AID 1479; Potency, µM (highest dose often 106 µM), for inactives: at the highest dose fluorescence change, negative = quenching; TRb/SRC2 Texas Red total fluorescence interference; actives 0.29% (n = 280,000); active means well fitted curve in either direction with a large enough effect; inconclusive means small, poorly fitted or top-dose-only effect; further: potency means the concentration at half of the fitted maximal effect
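Flags fluorescent or light-absorbing compounds by total fluorescence, S + 2P, at 555 nm excitation and 632 nm emission. Mixture: 20 nM Texas Red SRC2 peptide, 0.6 uM human TRb LBD, 1 uM T3, 5% DMSO; compound exposure 5 h at ambient temperature.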
PNC assembly inh: perinucleolar compartment assembly inhibition. PC3M PTB-GFP, PNC prevalence imaging, 16 h; hits give low values. activity change (PNC), negative = inhibition, % at 10 µM. actives 3.1% (n = 140,000);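 active means readout at or below -70, meaning at least 70% loss of cells showing the perinucleolar compartment, a nuclear body marking cancer cells; inconclusive means readout between -30 and a set limit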;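 further: plate controls were DMSO wells for no effect and camptothecin positive control wells for full effect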
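Read-out is percentage of cells bearing a perinucleolar compartment, from automated 20x imaging of fixed, Hoechst-stained PC3M PTB-GFP cells. Cells were seeded 4 h, then exposed 16 h to compound (23 nl of library stock) in duplicate plates.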
Active calls of the source: *; [ ] = another dose, or the depositor's remark. Compounds with a hit are over-represented: about 4.6% of the library has one in this group of screens. Unless noted, the call rests on the fitted dose curve; in most records, active means well fitted curve in the direction sought with a large enough effect; inconclusive means small, poorly fitted or top-dose-only effect, or another doubt; inactive means no such curve, though single readings can be large; an effect the other way counts as inactive or inconclusive. Unless noted, on the % scale 0 is the no-effect control and ±100 the full control effect.

COC(=O)Nc1c(-c2ccccc2)nc2ccccn12 was read as Tau fluor cs 10.3%, Tau fibril ThT 7.6%, Tau fibril FP 4.8%, TRb-SRC2 inh 0.6%, TR SRC2 fluor cs -5.5% and PNC assembly inh inconclusive.
Cn1ccc(O)c(C#N)c1=O was read as Tau fluor cs -12.4%, Tau fibril ThT -5.2%, Tau fibril FP -4.3%, TRb-SRC2 inh 5.5% and TR SRC2 fluor cs -3.8%.
`O=C(Nc1ccccc1)c1ccc(N2CCN(c3ccccn3)CC2)c(S(=O)(=O)N2CCOCC2)c1` gave Tau fluor cs -21.3%, Tau fibril ThT -1.2%, Tau fibril FP 4.0%, TRb-SRC2 inh -2.5%, TR SRC2 fluor cs -0.8% and PNC assembly inh -25.3.
Oc1ccccc1N=Nc1ccccc1O was read as Tau fluor cs -11.2%, Tau fibril ThT inconclusive, Tau fibril FP 12.4%, TRb-SRC2 inh 2.3% and TR SRC2 fluor cs -2.1%.
For O=C(NCc1ccccc1)N[C@@H](Cc1ccccc1)C(=O)O the results were Tau fluor cs 8.1%, Tau fibril ThT 2.7%, Tau fibril FP -2.3%, TRb-SRC2 inh -7.6%, TR SRC2 fluor cs 1.1% and PNC assembly inh inconclusive.
`Cc1ccccc1C(=O)NC1CCN(CC(=O)Nc2ccc3c(c2)OCO3)CC1` gave Tau fluor cs -4.8%, Tau fibril ThT -3.0%, Tau fibril FP -6.8%, TRb-SRC2 inh -10.3% and TR SRC2 fluor cs -1.4%.
`Cc1cccn2c(=O)c3cc(C(=O)N(Cc4ccccc4)C(C)C)sc3nc12` gave Tau fluor cs -25.1%, Tau fibril ThT -13.8%, Tau fibril FP -2.3%, TRb-SRC2 inh -2.1% and TR SRC2 fluor cs 6.6%.
CCOc1ccc(CNS(=O)(=O)c2ccc(-c3coc(C)n3)cc2)cc1 was read as Tau fluor cs -6.1%, Tau fibril ThT -3.5%, Tau fibril FP -5.8%, TRb-SRC2 inh -10.8% and TR SRC2 fluor cs 0.0071µM*[quencher].
`Cc1cc(C)nc(SCC(=O)Nc2ncc(Cc3ccc(Cl)c(Cl)c3)s2)n1` gave Tau fluor cs -1.0%, Tau fibril ThT -0.1%, Tau fibril FP 4.4%, TRb-SRC2 inh -1.5%, TR SRC2 fluor cs 1.7% and PNC assembly inh -113.4*.
CCOC(=O)CN1C(c2ccc(O)cc2)Nc2ccc(Br)cc2C1c1ccccc1 (stereo not given) was read as Tau fluor cs 7.08µM*[quencher], Tau fibril ThT inconclusive, Tau fibril FP inconclusive, TRb-SRC2 inh 2.2%, TR SRC2 fluor cs -0.3% and PNC assembly inh inconclusive.
For COc1cc(OC)c2c(C)c(CC(=O)NCCc3ccccc3OC)c(=O)oc2c1 the results were Tau fluor cs -1.1%, Tau fibril ThT 3.7%, Tau fibril FP -3.4%, TRb-SRC2 inh 4.4% and TR SRC2 fluor cs -10.0%.
For CCN(CC)c1ccc(/C=N/NC(=O)c2ccc(Br)o2)cc1 the results were Tau fluor cs inconclusive, Tau fibril ThT 3.16µM*, Tau fibril FP 12.3%, TRb-SRC2 inh 5.0%, TR SRC2 fluor cs -8.3% and PNC assembly inh -10.1.
Screening O=C(CCSc1ccc(Cl)cc1)NC1CCCCC1 returned Tau fluor cs -2.9%, Tau fibril ThT -1.7%, Tau fibril FP -0.7%, TRb-SRC2 inh 5.7%, TR SRC2 fluor cs -4.4% and PNC assembly inh -109.4*.
`CCn1c(SC(C)C)nnc1-c1cc(-c2ccccc2)sc1N` gave Tau fluor cs inconclusive, Tau fibril ThT 12.6µM*, Tau fibril FP -10.6%, TRb-SRC2 inh 0.5%, TR SRC2 fluor cs -0.5% and PNC assembly inh 44.6.
`COc1cccc(NC(=O)C2CCN(S(=O)(=O)c3ccc4[nH]c5c(c4c3)CCCCC5)CC2)c1` gave Tau fluor cs 6.31µM*[quencher], Tau fibril ThT 2.5%, Tau fibril FP -13.8%, TRb-SRC2 inh 0.4% and TR SRC2 fluor cs 0.5%.
Screening CC(C)CNC(=O)c1ccccc1NC(=O)CSCc1ccccc1 returned Tau fluor cs -8.3%, Tau fibril ThT 1.3%, Tau fibril FP -7.4%, TRb-SRC2 inh -3.6%, TR SRC2 fluor cs -0.8% and PNC assembly inh -18.2.

Compound activity: PubChem BioAssay, National Center for Advancing Translational Sciences (NCATS)
